In the library only some 12% were active in any assay of this set; here they are far more common.
USP28 inh = inhibitors of human USP28 deubiquitinase. Ubiquitin carboxyl-terminal hydrolase 28 (Homo sapiens), Q96RU2. inhibition, % at 25 µM. AID 1645857, 2021. purified USP28, Ub-rhodamine cleavage fluorescence, 30 min. 47,000 tested, 3% active
USP30 inh = inhibitors of human USP30 deubiquitinase; purified USP30, Ub-rhodamine cleavage fluorescence; inhibition, % at 25 µM; 47,000 tested, 5.3% active; AID 1645860, 2021
USP17 inh = inhibitors of human USP17 deubiquitinase | purified USP17, Ub-rhodamine cleavage fluorescence, 3 h | inhibition, % at 50 µM | 47,000 tested, 6.5% active | AID 1645855, 2021
OTUD3 block = inhibitors of human OTUD3 deubiquitinase; inhibition, % at 25 µM; 47,000 tested, 0.7% active; AID 1645858, 2021; purified OTUD3, Ub-rhodamine fluorescence, 2 h
Target sequence (Q5T2D3 whole entry, looked up): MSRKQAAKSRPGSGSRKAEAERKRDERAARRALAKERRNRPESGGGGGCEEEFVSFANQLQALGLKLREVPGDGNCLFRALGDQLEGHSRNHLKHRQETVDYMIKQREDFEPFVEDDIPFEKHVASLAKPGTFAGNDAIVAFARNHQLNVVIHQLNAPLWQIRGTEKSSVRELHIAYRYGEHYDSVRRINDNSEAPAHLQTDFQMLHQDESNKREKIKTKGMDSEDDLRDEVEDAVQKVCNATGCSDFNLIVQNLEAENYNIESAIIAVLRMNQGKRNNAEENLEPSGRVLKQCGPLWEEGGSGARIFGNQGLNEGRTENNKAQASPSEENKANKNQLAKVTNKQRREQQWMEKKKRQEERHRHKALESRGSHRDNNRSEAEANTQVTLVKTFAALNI
Numbers without * were called inactive. No stated cut-off is given here; in the data, active means inhibition above about 30%; inactive means the rest.

SMILES	USP28 inh	USP30 inh	USP17 inh	OTUD3 block
CN1CCCC[C@@H]2N(C(=O)Cn3ccc(=O)[nH]c3=O)CCC[C@@]21C	11	31*	12	15
O=C(O)c1cccc2nc3ccccc3nc12	0	-10	39*	5
O=C(O)CNC(=O)N1CCC2(CC1)C(=O)Nc1c(Oc3ccccc3)cccc12	19	13	8	11
c1ccc(C2CCN(CCc3cc4ccccc4[nH]3)CC2)cc1	-2	11	-2	0
c1cncc(C2NC(c3nccs3)Cc3ccsc32)c1 (configuration not stated)	-11	-188	21	-44
Cc1n[nH]c(C)c1CC(=O)N1C[C@@H](O)[C@H](N2CCC(F)(F)CC2)C1	1	28	8	4
CC1CC[C@]2(NC1)O[C@H]1C[C@H]3[C@@H]4CC[C@H]5C[C@@H](O[C@@H]6O[C@H](CO)[C@H](O[C@@H]7O[C@H](CO)[C@@H](O)[C@H](O[C@@H]8OC[C@@H](O)[C@H](O)[C@H]8O)[C@H]7O[C@@H]7O[C@H](CO)[C@@H](O)[C@H](O)[C@H]7O)[C@H](O)[C@H]6O)CC[C@]5(C)[C@H]4CC[C@]3(C)[C@H]1[C@@H]2C (some centres not stated)	19	41*	62*	13
CC1CC(C)CC(C)C(O)/C(C#N)=C/C=C\CC(C2CCCC2C(=O)O)OC(=O)CC(O)C(C)C1 (configuration not stated)	-6	-1	7	-15
